Compound activity from PubChem.
An excerpt weighted towards active compounds, which were near 1.8% of everything screened.
TRPML1 blocker: qHTS for Inhibitors of the Human Mucolipin Transient Receptor Potential 1 (TRPML1) | activity change, negative = inhibition, % (no concentration beside the values) | actives 0.02% (n = 390,000) | TRPML1-inducible cells, Ca2+ dye fluorescence, FDSS; stronger effect = lower value; inhibition of EC80 agonist-evoked calcium signal; in the data active = activity change below about -50%; inconclusive = between about -30% and that limit;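 also: stimulus is agonist 54-4 at its EC80 concentration; % is scaled to controls: 0 for no effect and ±100 for the full control effect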
Target sequence (Q9GZU1 whole entry, looked up): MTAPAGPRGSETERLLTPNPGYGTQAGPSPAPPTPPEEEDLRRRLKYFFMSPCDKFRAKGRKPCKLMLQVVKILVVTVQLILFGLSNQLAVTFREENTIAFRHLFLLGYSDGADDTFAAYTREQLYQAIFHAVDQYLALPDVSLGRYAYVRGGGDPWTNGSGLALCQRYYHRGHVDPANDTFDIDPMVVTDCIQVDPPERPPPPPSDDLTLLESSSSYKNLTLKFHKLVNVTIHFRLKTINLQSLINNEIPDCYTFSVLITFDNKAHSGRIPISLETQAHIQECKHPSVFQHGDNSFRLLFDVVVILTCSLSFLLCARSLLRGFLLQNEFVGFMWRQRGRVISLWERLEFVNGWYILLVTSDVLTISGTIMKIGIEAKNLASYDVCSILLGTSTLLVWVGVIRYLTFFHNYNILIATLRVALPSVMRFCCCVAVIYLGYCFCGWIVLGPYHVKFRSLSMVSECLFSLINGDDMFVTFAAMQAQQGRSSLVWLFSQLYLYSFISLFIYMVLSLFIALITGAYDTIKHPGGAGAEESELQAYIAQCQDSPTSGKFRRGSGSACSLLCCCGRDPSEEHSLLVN
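TRPML1-DL cells, Tet-induced overnight (~16 h, 37 °C) at 1,500 cells/well, were loaded with Ca8 no-wash dye plus quencher for 45-90 min at room temperature. Compounds were pinned during FDSS kinetic reading; agonist 54-4 at EC80 (4 uM final) then added.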
GLP-1R agonist: qHTS of GLP-1 Receptor Agonists; actives 0.007% (n = 380,000); Potency, µM (titrated, usually from 45.6 µM), for the others: top-dose activation, most hits filed as activators; HEK293 GLP-1R CRE-luciferase, luminescence, 4-6 h; cells express a hypersensitive GLP-1R form; Glucagon-like peptide 1 receptor (Homo sapiens), P43220; also: potency is read from the fitted curve at half-maximal effect; % of control where 0% means no effect
GLP-1R inv ag: qHTS of GLP-1 Receptor Inverse Agonists (Inhibition Mode); Glucagon-like peptide 1 receptor (Homo sapiens), P43220; HEK293 GLP-1R CRE-luciferase, luminescence, 24 h; GLP-1R form is constitutively active; Potency, µM (highest dose often 38.3 µM), for inactives: top-dose activity change, negative = inhibition, most hits filed as inhibitors; actives 1.6% (n = 410,000); also: potency is read from the fitted curve at half-maximal effect; % is scaled to controls: 0 for no effect and ±100 for the full control effect; nearly all actives have a fitted effect of over 55% in size
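GLP-1R inverse agonism mode: basal reporter luminescence in engineered HEK293 cells measured after one day of compound exposure at 37 deg C, with a 12 min room-temperature detection step.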
TRPML1 agonist: qHTS for Agonists of the Human Mucolipin Transient Receptor Potential 1 (TRPML1); Mucolipin-1 (Homo sapiens), Q9GZU1; TRPML1-expressing cells, Ca2+ dye fluorescence, FDSS; activation, % (test concentration not listed); actives 0.12% (n = 410,000); AID 624414, 2012; in the data active = activation above about 50%; inconclusive = mostly about 30% to 49%; also: 0% is about no effect
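Cells: TRPML1-DL, 1X Tet inducer, ~16 h at 37 degrees C/5% CO2. Dye: ABD Ca8 no-wash + quencher, 45-90 min RT. Read: 10 s baseline, compound add, 110 s agonist phase; 54-4 EC80 (4uM final), 110 s antagonist phase.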
HEK293 tox: qHTS of GLP-1 Receptor Inverse Agonists: Cytotox Screen; HEK293 cAMP-luciferase reporter cells, luminescence, 24 h; Potency, µM (top dose mostly 38.3 µM), for the others: at the highest dose activity change, negative = inhibition, hits mostly inhibitors; actives 0.13% (n = 410,000); AID 624418, 2012;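 also: loss of luciferase light is scored as toxicity; potency is read from the fitted curve at half-maximal effect; % is scaled to controls: 0 for no effect and ±100 for the full control effect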
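Compound-treated cells are incubated 24 hr at 37 deg C under 5% CO2 after a 12 hour attachment period, then luciferase detection reagent is added and luminescence is measured following 12 min at room temperature; lowered signal indicates toxicity.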
The depositor's hits bear a star; i = inactive; ? = inconclusive; . = no result shown. Unless noted, calls follow the shape of the dose curve; as a rule, active = well fitted curve in the direction sought with a large enough effect; inconclusive = small, poorly fitted or top-dose-only effect, or another doubt; inactive = no such curve, though single readings can be large; an effect the other way counts as inactive or inconclusive.

SMILES | TRPML1 blocker | GLP-1R agonist | GLP-1R inv ag | TRPML1 agonist | HEK293 tox
CC(C)(C)S(=O)(=O)N1C[C@H]2CC/C=C\C/C=C\2[C@@H]1CCO | 34 | -5% | 2.8µM* | -1 | 2%
Cc1ccc(NC(=O)Nc2nnc(SCC(=O)N(C(C)C)C(C)C)s2)cc1 | -3 | . | -1% | 0 | 4%
CN(CC(=O)Nc1ccc(F)cc1)C(=O)c1cc2c(s1)CCCCC2 | 4 | 19% | 10µM* | -1 | -16%
COc1ccc(C2NCCc3c2[nH]c2ccccc32)cc1CN1CCc2cc(OC)c(OC)cc2C1C (configuration not stated) | . | 10% | 8.9µM* | . | ?
CCCN1CNc2c(c(=O)[nH]c(=S)n2CCc2ccc(C)c(C)c2)C1 | . | . | . | -1 | .
COc1ccccc1CNC(=O)CSc1ncc(S(=O)(=O)c2ccc(C)c(Cl)c2)c(=O)[nH]1 | -6 | -8% | 16% | 2 | 2%
O=C(OCc1ccccc1)c1ccc(NCc2cc(O)ccc2O)cc1 | 8 | -5% | 7.1µM* | 0 | 5µM*
Cc1ccc(NC(=O)c2cc(S(=O)(=O)NCCC3=CCCCC3)ccc2F)cc1F | 32 | 1% | 2µM* | 2 | -11%
Cc1cc(SCC(=O)c2ccc(O)c(O)c2)n2nc(C)c(-c3ccccc3)c2n1 | . | 16% | 11µM* | . | ?
C[C@@]12C(=O)OC(=O)[C@]1(C)C1CCC2O1 | 2 | -10% | 1.8µM* | 1 | ?
CCOC(=O)c1c(C)nc2sc(C(=O)Nc3ccc(C(C)=O)cc3)c(N)c2c1-c1ccc(OC)cc1 | -5 | 4% | 8.9µM* | 4 | 340%
COc1ccc(N(Cc2ccccc2)S(=O)(=O)c2cccc(C(=O)NC3=NCCS3)c2)cc1 | 2 | -3% | 10µM* | 2 | -28%
Cc1ccc2nc(-c3ccc(NC(=S)NC(=O)C(C)C)cc3)sc2c1 | -15 | -6% | -1% | 1 | 9%
CCn1cc(C(=O)NCCN(CC(C)C)CC(C)C)c(=O)c2cc(S(=O)(=O)N3CCOCC3)ccc21 | 23 | 9% | 7.9µM* | 0 | -18%
Cc1cc(OCCN2CCC(Cc3ccccc3)CC2)ccc1[N+](=O)[O-] | 5 | -5% | 11µM* | 0 | ?
CCCC(=O)NC(c1cccc([N+](=O)[O-])c1)c1ccc2cccnc2c1O (configuration not stated) | 12 | -5% | ? | -1 | ?
CN1CCN(C(=O)c2ccc(CSc3ccc(Cl)cc3)cc2)CC1 | 16 | -2% | 5.6µM* | 1 | 20%
CCCC1=Nc2cc(C(=O)NCC(C)c3ccccc3)ccc2Sc2ccccc21 (configuration not stated) | 5 | -2% | 3.2µM* | 2 | ?
Cc1cc(C)cc(NC(=S)NC(=O)C2CC2)c1 | -2 | 19% | 11µM* | 0 | ?
Cn1c(=N)n(CC(=O)c2ccccc2)c2ccccc21 | 2 | -1% | 11µM* | 0 | -18%
Cc1cccc(NC(=O)CSc2nc3ccccc3c3nc(CCc4c(C)n[nH]c4C)nn23)c1 | 16 | -16% | ? | 2 | 5µM*
Cc1ccc(NC(=S)/C(C#N)=C2/Nc3ccccc3S2)cc1 | 27 | -2% | 4µM* | 0 | ?
CCOC(=O)N1CCC(N(CCN(C)C)C(=S)Nc2cccc(SC)c2)CC1 | 9 | 5% | 5.6µM* | -1 | 1%
COC(=O)c1ccc(Cl)cc1N(Cc1c(F)cccc1Cl)S(C)(=O)=O | -6 | 9% | -62% | 108* | -10%
Cc1cccc(C(=O)O/N=C(\N)c2ccccn2)c1 | 11 | -3% | 2µM* | -1 | ?
SMILES | TRPML1 blocker | GLP-1R agonist | GLP-1R inv ag | TRPML1 agonist | HEK293 tox
Cc1ccc(C)c(NC(=O)CN2CCSc3ccc(S(=O)(=O)N4CCCC4)cc32)c1 | 10 | -5% | ? | 1 | -21%
CCc1ccc(/C=N/NC(=S)NCCc2ccccc2)cc1 | 26 | 7% | ? | 4 | ?
O=C(c1ccc2c(=O)n(CCc3ccccc3)c(=O)[nH]c2c1)N1CCN(C(=O)c2ccco2)CC1 | . | . | . | 0 | .
CC(=O)Oc1c2occc2cc2ccc(=O)oc12 | -1 | -5% | 14% | -1 | 5%
COc1ccccc1N(C)S(=O)(=O)c1ccc(C(=O)OCC(=O)N(C)c2ccccc2)cc1 | -7 | 5% | 3.2µM* | 3 | -1%
Cc1ccc(NS(=O)(=O)c2ccc(NC(=O)CN(c3cc([N+](=O)[O-])ccc3C)S(C)(=O)=O)cc2)c(C)c1 | 10 | -8% | 2.2µM* | 1 | ?
COc1ccc(OCCNC(=O)c2cccc(Oc3ccc(C(F)(F)F)cc3[N+](=O)[O-])c2)cc1 | 57 | 11% | 4.5µM* | 1 | ?
OCC1(Cc2ccc(Cl)cc2)CCN(CCCc2ccccc2)CC1 | 4 | 2% | ? | 1 | ?
CN(C(=O)c1ccccc1Cl)C1CCCCC1 | -6 | 4% | 4% | -1 | 3%
COc1ccccc1OCC(=O)/C=C1/N(C)c2ccccc2C1(C)C | 15 | 9% | 10µM* | 4 | 3%
CC(C)(C)NC(=O)CSc1nc2ccccc2n1-c1ccccc1 | -6 | 7% | 10µM* | 1 | 4%
CCOC(=O)N1CCN(Cc2ccc(O)c3ncccc23)CC1 | -2 | 9% | 5µM* | 0 | -39%
COC(=O)c1ccccc1-c1c2ccc(=N)cc-2oc2cc(N)ccc12 | -23 | -1% | -26% | 99* | i
O=C(C[N+]12CN3CN(CN(C3)C1)C2)c1ccc(I)cc1 | . | . | . | 0 | .
COc1cc(C)cc(C(=O)C=Cc2ccccc2)c1O | -9 | 8% | ? | 3 | -7%
O=c1cc(N2CCCCC2)c(-c2ccccc2)nn1Cc1ccc(Cl)cc1 | 10 | -5% | -30% | 1 | -2%
O=C(Nc1ccc2nc3n(c(=O)c2c1)CCCCC3)c1cc([N+](=O)[O-])ccc1F | 65 | -3% | 11µM* | 0 | ?
CN1CCc2c(sc(NC(=O)CSc3ccc(F)cc3)c2-c2nc3ccccc3s2)C1 | -13 | . | 4% | 66* | 55%
